Results as given in PubChem BioAssay AID686970 (National Center for Advancing Translational Sciences (NCATS), 2013).
Out of some 360,000 compounds screened, about 6,000 (1.7%) were called active. About 8% were inconclusive and are not listed. Many of the other results were omitted from the sample, so actives are more common in it than they were. Unmarked numbers belong to inactive results. Calls come from the whole dose curve; as a rule, active = well fitted cell-killing curve with a large enough effect; inconclusive = small, poorly fitted or top-dose-only effect, or effect the other way; inactive = flat fitted curve, though single readings scatter.

Assay: qHTS for induction of synthetic lethality in tumor cells producing 2HG: qHTS for the HT-1080-NT fibrosarcoma cell line; note: nearly all actives have a fitted effect of over 55% in size
Settings: HT-1080-NT fibrosarcoma viability, CellTiter-Glo ATP luminescence, 48 h; series mostly up to 46.1 µM; activity, negative = less viability: at the top concentration
Text: Unbiased genomic sequencing for 22 glioma genomes found recurrent mutation of IDH1 on chromosome 2q33, a gene encoding the cytosolic isoform of IDH1 associated with the tricarboxylic acid cycle (TCA) that catalyzes the oxidative decarboxylation of isocitrate, yielding alpha-ketoglutarate and CO2 via NADP+ to NADPH conversion. Subsequent studies confirmed the recurrent IDH mutations in up to 70% of secondary gliomas and in 10% of AML cases. In addition, the somatic mutation of cancer-associated IDH1 is a point mutation resulting in various amino-acid substituents at Arginine132 (IDH1 R132), a key residue found in the enzyme's active site that when mutated, results in the loss-of-function in metabolizing isocitrate but confers a gain-of-function to produce the oncometabolite 2-hydroxyglutarate (2HG). This in effect defines IDH1 as an oncogene and provides an extraordinary opportunity to discover chemical probes against mutant IDH1 that may translate into much needed new therapies for glioma and AML patients.
This assay aims to perform a synthetic lethal screen for chemical probes specific for 2HG-producing tumor cells using matched paired cell lines (1) HT-1080-NT fibrosarcoma cell line that overproduces 2HG and (2) HT-1080-IDH1KD cell line which has IDH1 expression knocked-down. Desirable compounds are toxic to the NT fibrosarcoma cells but not to the IDH1KD cell line. The data in this AID corresponds to the results of the qHTS against the HT-1080-NT fibrosarcoma cell line.
[1] Dang L, Jin S, Su SM. IDH mutations in glioma and acute myeloid leukemia. Trends of Mol Med. 2010; 16(9): 387-97.
[2] Dang L et al. Cancer-associated IDH1 mutations produce 2-hydroxyglutarate. Nature. 2010; 465(7300):966.
NIH Molecular Libraries Probe Production Centers Network [MLPCN]
NIH Chemical Genomics Center [NCGC]
Assay Submitter (PI): Lenny Dang Ph.D., Agios Pharmaceuticals
Suspensions of trypsinized HT-1080-NT cells were dispensed into white, tissue culture-treated, solid 1536-well plates at 5uL/well (750 cells/well final concentration) in RPMI medium supplemented with 5% FBS. Plates were incubated at 37 degrees C for 2 hours, after which 23 nL of compounds or DMSO were delivered to each well using a pin tool. Plates were then incubated at 37 degrees C for an additional 48 hours. CellTiter-Glo viability reagent (Promega) was dispensed into wells (2.5uL/well) and incubated at room temperature for 10 minutes. The plates were measured on a PerkinElmer ViewLux plate reader for luminescent signal (clear filter, 1 sec exp). DMSO-treated control wells and media-only (no cells) control wells were used to normalize %Activity of identified toxic compounds; DMSO-treated wells corresponded to 0%Activity (100% viability), while media-only controls were used to normalize 100%Activity (0% viability).
Concentration-response curves were fitted to the signals arising from the resulting luminescence. The concentration-effect curves were then classified based on curve quality (r2), response magnitude and degree of measured activity, and compounds were subsequently categorized based on their curve class.
Potency is the fitted concentration of half-maximal effect.

Row | Compound | Potency | activity, negative = less viability
1 | CN(C)CCNC(=O)/C(=C/c1cccc([N+](=O)[O-])c1)NC(=O)c1ccccc1 | – | 4.98%
2 | O=C(Nc1ccccc1)c1ccccc1OCc1ccccc1 | – | 14.1%
3 | Cc1ccn2c(-c3csc(Nc4ccc(C(=O)O)cc4)n3)c(C)nc2c1 | – | -23.2%
4 | CCCOc1ccc(C2NC(=O)NC(c3ccccc3)=C2C(C)=O)cc1OCC (stereo not drawn) | – | 6.35% [at 9.24 µM]
5 | COc1ccc(Cl)cc1NC(=O)C1CC(=O)N(c2ccc(F)cc2)C1 (stereo not drawn) | – | -2.72%
6 | COc1cc(CCN=Cc2ccccc2O)c([N+](=O)[O-])cc1OC | – | 20.1%
7 | CC1=C/C(=N\OS(=O)(=O)c2ccccc2)C=CC1=O | 20 µM (active) | –
8 | CCc1nc2c(OCc3ccc(C(=O)OC)cc3)cccn2c1N(C)C(=O)C(C)C | – | 20.3%
9 | CCCCC[C@H](C)N1C[C@@H](COCc2ccccc2)Oc2cc(N3CCC[C@@H]3CO)ccc2S1(=O)=O | – | 2.67%
10 | COc1cccc(NC(=O)Nc2ccc(F)cc2)c1 | – | 9.18%
11 | CCOC(=O)CNC(=O)N1c2ccccc2Sc2ccccc21 | – | 0%
12 | CC(=O)Nc1ccc(NC(=O)CCCNC(=O)c2ccc(Cl)cc2)cc1 | – | 7.73%
13 | CCCc1ccc(S(=O)(=O)N2CCN(C(=O)c3cc(C)on3)CC2)cc1 | – | 1.01%
14 | O=C(Nc1ccc(N2C(=O)c3cccc4cccc(c34)C2=O)cc1)c1ccc(N2CCCCC2)c([N+](=O)[O-])c1 | – | 4.35%
15 | CN(C)C(=O)c1cccc(-c2cnc3c(NC=O)cc(-c4ccc(C(=O)N5CCOCC5)cc4)cn23)c1 | – | -6.25%
16 | CCC(=O)N1Cc2cc(C(=O)NCc3cccc(F)c3)nc(-c3cccc(C4=CCCC4)c3)c2[C@H]1CCO | – | -25.7%
17 | COc1ccc(-c2ccc3[nH]c4c(c3c2)CCN2C[C@H]3[C@H](C)ON(C)[C@H]3C[C@@H]42)cc1 | – | -28.4%
18 | CC(C)c1cc(CN2CCOCC2)cc(C(C)C)c1O | – | 2.87%
19 | COc1cccc(CNC(=O)CN2C(=O)NC(Cc3ccccc3)(c3ccccc3)C2=O)c1 (stereo not drawn) | – | 4.29%
20 | COc1ccccc1CNc1nc(Nc2ccccc2Cl)c2sccc2n1 | – | -7.83%
21 | O=C(COC(=O)/C=C/c1ccc(Cl)cc1)NC1CCS(=O)(=O)C1 (stereo not drawn) | – | -11.7%

Row | Compound | Potency | activity, negative = less viability
22 | COc1ccc(CC(NC(C)=O)C(=O)NC2CCN(C(=O)c3ccc(OC)c(OC)c3)CC2)cc1OC (stereo not drawn) | – | 8.35%
23 | O=C(Nc1ccc2c(c1)[C@@H]1C[C@@H](CC(=O)N3CCCCC3)O[C@@H](CO)[C@@H]1O2)NC1CCCCC1 | – | -11%
24 | C=CCC[C@H](CCCCC)OC(=O)/C=C/[C@H](O)[C@@H](O)C[C@@H](O)CC=C | – | -23.8%
25 | Cc1ccc(NC(=S)N(CCCN2CCC(C)CC2)Cc2ccco2)cc1 | – | 0.938%
26 | CCCCCCNC(=O)O[C@]12C[C@@H](C(=O)OC)[C@@H](C(=O)OC)C[C@@]1(O)CN(S(=O)(=O)c1ccc(C)cc1)C2 | – | -0.467%
27 | Cc1cccc(NC(=O)COC(=O)c2ccccc2OCc2cccc(Br)c2)c1 | – | -2.81%
28 | Cn1c(=N)n(CC(O)c2ccccc2)c2ccccc21 (stereo not drawn) | – | -3.88%
29 | CC1=C(C(=O)N2CCOCC2)CC(CC(=O)NCC2CCCCC2)C(=O)N1Cc1ccc(F)cc1 (stereo not drawn) | – | 1.38%
30 | COc1ccc(C(=O)N[C@H](C(=O)NCc2ccccc2)C(C)C)cc1 | – | 8.29%
31 | COc1cc(OC)c2c(-c3cccc(-c4cccc(N)c4)c3)cc(=O)oc2c1 | 6.51 µM (active) | –
32 | CCOCc1nnc(NC(=O)CSc2ccc(C)cc2)s1 | – | 14.3%
33 | COc1cccc(C(=O)Nc2ccc(N3CCN(C(=O)c4ccco4)CC3)cc2)c1 | 23.1 µM (active) | –
34 | COC(=O)Cn1cc(/C=C/[N+](=O)[O-])c2ccccc21 | 18.4 µM (active) | –
35 | O=c1cc(CN2CCCCCCC2)c2c(ccc3ccccc32)o1 | – | 22.8%
36 | CCCCCCN1CCN(C2CN(Cc3cn(CCCCCC)nn3)S(=O)(=O)C2)CC1 (stereo not drawn) | – | -28.1%
37 | Cc1cccc(-n2ncc(Cl)c(Cl)c2=O)c1 | 5.8 µM (active) | –
38 | COc1cccc(-n2c(SCC(=O)NC3CCCCC3)nc3n[nH]c(C)c3c2=N)c1 | 14.6 µM (active) | –
39 | CCc1nc2c(=O)[nH]cnc2o1 | – | 10%
40 | O=C(CCc1ccccc1Cl)Nc1ccc(S(=O)(=O)Nc2nccs2)cc1 | – | 7.81%
41 | O=C(Nc1cc(C(F)(F)F)ccc1Cl)C(=O)N1CCCCC1 | – | 20.2%
42 | COc1ccc(C(=O)NCC2CCCO2)cc1S(=O)(=O)NCc1ccc(Cl)cc1 (stereo not drawn) | – | 0.0669%

Row | Compound | Potency | activity, negative = less viability
43 | O=C(c1ccc2c(=O)n(Cc3ccco3)c(=S)[nH]c2c1)N1CCCC1 | – | 17.1%
44 | O=C(O)c1ccc(NC(=O)c2ccc(COc3ccc(Cl)cc3)o2)cc1 | – | -28.6%
45 | Cc1ccc(CNC(=O)Nc2nnc([C@H]3C[C@H](O)[C@@H](CO)O3)s2)cc1 | – | 9.37%
46 | CC(=O)c1ccc(Nc2nc(C(N)c3ccccc3)cs2)cc1 (stereo not drawn) | – | -1.4%
47 | COc1cccc(C(NC(C)=O)c2nc(-c3ccccc3OC)cs2)c1 (stereo not drawn) | – | -1.79%
48 | COc1ccc(C(C(=O)NC2CCCCC2)N(C(=O)CCl)c2ccccc2Cl)cc1 (stereo not drawn) | 18.4 µM (active) | –
49 | COc1ccc(OC)c(NC(=O)C2CCCN2S(=O)(=O)c2ccc3c(c2)CC(C)N3C(C)=O)c1 (stereo not drawn) | – | 1.98%
50 | COC(=O)[C@H](CCSC)NC(=O)Nc1ccc(OC)cc1 | – | 7.07%
51 | O=c1[nH][nH]c2c1[C@H](c1ccc(Cl)cc1)O[C@H](CCc1ccccc1)C2 | – | -25.7%
52 | COc1cccc(CNc2nc(NCc3cccs3)nc3ccsc23)c1 | 18.4 µM (active) | –
53 | COc1ccc(C(=O)OCC(=O)NCCCc2ccccc2)cc1OC | – | 5.07%
54 | CCc1ccc(CNC(=O)C2CCN(c3nnc(C)c4c(C)n(-c5ccc(C)cc5)nc34)CC2)cc1 | 13 µM (active) | –
55 | N=c1n(Cc2ccc(Cl)cc2)c2ccccc2n1CC(O)c1ccco1 (stereo not drawn) | 23.1 µM (active) | –
56 | O=C(O)c1ccc(NC(=O)c2cn(-c3ccccc3)nc2-c2ccc(Cl)cc2)cc1 | 9.2 µM (active) | –
57 | CN(Cc1ccc(C(F)(F)F)cc1)C(=O)[C@H]1O[C@@H](n2cnc3c(N)ncnc32)[C@H](O)[C@@H]1O | – | 1.31%
58 | Cc1ccc(S(=O)(=O)N2CCCCC2)cc1NC(=O)CCNC(=O)c1ccccc1Cl | – | 5.6%
59 | COc1ccc(C(O)c2nc(-c3ccc4c(c3)OCO4)cs2)cc1 (stereo not drawn) | – | 4.1%
60 | Cc1ccc(F)c(S(=O)(=O)NC(=O)C2(C)CCN2C(=O)CCc2cccs2)c1 (stereo not drawn) | – | 18.9%
61 | CC(C)CNC(=O)C1(C)CCCN1C(=O)CSc1ccccc1 (stereo not drawn) | – | 20.3%
62 | COc1ccc(NC(=S)NCc2cccs2)c(OC)c1 | – | 7.46%
63 | CC1(C)N=C(N)NC(Nc2ccc(Cl)cc2)=N1 | – | 14.3%
